Sampled rows, rich in hits. Any-hit rate of the full collection: about 10%.
GPT2 inh: GPT2 alanine aminotransferase inhibition | Q8TD30 | Recombinant GPT2, coupled pyruvate oxidase/HRP Amplex Red fluorescence | Potency, µM (top dose mostly 57.7 µM), inactives show at the highest dose activity change, negative = inhibition, usual class: inhibitors | actives 0.25% (n = 100,000) | AID 1671188; further: nearly all actives have a fitted effect of over 60% in size
Target sequence (Q8TD30 whole entry, looked up): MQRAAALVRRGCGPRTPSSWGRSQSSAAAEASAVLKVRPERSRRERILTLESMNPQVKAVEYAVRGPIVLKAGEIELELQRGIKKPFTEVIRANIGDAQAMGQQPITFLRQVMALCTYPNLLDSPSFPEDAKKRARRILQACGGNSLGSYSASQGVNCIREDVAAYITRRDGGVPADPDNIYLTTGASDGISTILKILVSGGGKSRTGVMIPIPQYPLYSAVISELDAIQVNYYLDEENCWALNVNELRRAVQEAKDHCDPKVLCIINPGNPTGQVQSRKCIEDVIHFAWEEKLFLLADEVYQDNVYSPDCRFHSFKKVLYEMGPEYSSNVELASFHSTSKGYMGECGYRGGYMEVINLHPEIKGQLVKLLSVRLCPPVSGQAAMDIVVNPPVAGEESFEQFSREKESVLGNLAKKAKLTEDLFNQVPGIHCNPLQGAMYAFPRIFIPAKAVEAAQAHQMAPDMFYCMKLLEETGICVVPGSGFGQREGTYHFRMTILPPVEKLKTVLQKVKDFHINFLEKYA
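GPT2 10ng/uL, a-KG 250uM, L-Ala 2mM, HEPES pH7.5 + 0.0001% Tween; 30 min RT. Then Amplex mix (PO/HRP/ThPP), 30 min RT dark, fluorescence. AOA 50uM used as positive control.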
HEK cytotox: kills HEK 293 cells; Potency, µM (highest dose often 115 µM), without a hit: top-dose activity change, negative = cytotoxicity, actives largely listed as inhibitors; HEK 293 viability, ATP luminescence (CellTiter-Glo), 48-72 h; actives 6.6% (n = 94,000); further: nearly all actives have a fitted effect of over 60% in size
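HEK 293 cells seeded at 250 cells/well were exposed to compound for 48 or 72 hr at 37 degree Celsius. Viability taken as ATP content by CellTiter-Glo luminescence.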
FLuc inh: Photinus pyralis luciferase inhibition; P08659; purified P. pyralis luciferase, luminescence, biochemical; Potency, µM (top dose mostly 115 µM), actives largely listed as inhibitors; actives 2.5% (n = 76,000); AID 1347043; further: nearly all actives have a fitted effect of over 65% in size
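Biochemical qHTS: compound (6-point titration) added to 10uM D-luciferin plus 10uM ATP in Tris acetate pH 7.5 buffer with Mg, Tween-20 and BSA, then purified enzyme at 10nM; light output imaged.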
hNpr1 antagonist: antagonists of human natriuretic peptide receptor Npr1. HEK293 hNpr1 GloSensor cGMP, ANP-stimulated luminescence. P16066. actives 1.6% (n = 76,000). Potency, µM (top dose mostly 46.3 µM), for the others: at the highest dose activity change, negative = inhibition, usual class: inhibitors; calls by dose curve; further: nearly all actives have a fitted effect of over 60% in size
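HEK293 cells stably expressing human Npr1 and cGMP GloSensor pGS-40F, loaded 2 h with 2% GloSensor reagent, given compound 30 min at room temperature. Luminescence read before and 20 min after 0.1 nM hNppA.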
NIH3T3 tox: kills NIH 3T3 cells; NIH 3T3 viability, CellTiter-Glo ATP luminescence, 48-72 h; actives 4.3% (n = 94,000); AID 1345082; Potency, µM (highest dose often 96.7 µM), for the others: at the top dose activity change, negative = cytotoxicity, usual class: inhibitors; further: nearly all actives have a fitted effect of over 55% in size
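Luminescent ATP readout (CellTiter-Glo, 10 min RT) after 48 or 72 hr compound exposure of NIH 3T3 cells seeded at 400 cells/well in 1536-well format; quantitative HTS.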
The depositor's hits bear a star; i = inactive; ? = inconclusive; . = not tested or not shown; ! = a repeat was not active; [ ] = dose if it differs, or a comment. Unless noted, the call rests on the fitted dose curve; in most records, active means well fitted curve in the direction sought with a large enough effect; inconclusive means small, poorly fitted or top-dose-only effect, or another doubt; inactive means no such curve, though single readings can be large; an effect the other way counts as inactive or inconclusive. On the % scale 0 is the no-effect control and ±100 the full control effect; potency means the concentration at half of the fitted maximal effect.

SMILES	GPT2 inh	HEK cytotox	FLuc inh	hNpr1 antagonist	NIH3T3 tox
CC1(C)[C@H](Cc2cc(CN3CCCCC3)on2)C[C@@H]1NC(=O)c1ccco1	1%[88.5 µM]	?	i	3%[70.6 µM]	?
O=C(C1CCCN1C(=O)c1cccc(Cl)c1)N1CCC(c2nc3ccncc3[nH]2)CC1 (stereo not given)	0%	-4%	.	.	-27%
CCn1nccc1C(=O)N1CCC2(CC1)CN(C1CCC1)CC2COC (stereo not given)	-14%	-20%	.	.	-30%
COc1cccc(N2C(=O)OCC23CCN(CCCc2ccccc2)C3)c1 (stereo not given)	-11%[88.5 µM]	?	i	-3%[70.6 µM]	?
COc1ccc(Cl)cc1-c1ccc2c(c1)C(=O)N1CC[C@H](NC(=O)c3cccs3)C[C@H]1C(=O)N2	-12%	32µM*	i	-25%	?
c1ccc(OCCNc2nc(-c3cccnc3)nc3c2CCNCC3)cc1	i	?	i	?	32µM*
CC(=O)Nc1ccc(S(=O)(=O)N[C@H]2C[C@@H](c3nc(C)no3)N(C)C2)cc1	1%[88.5 µM]	-3%[172 µM]	i	-1%[70.6 µM]	4%[174 µM]
O=C(Nc1cccc(F)c1)c1cnc2c(c1)N(C(=O)Cc1cccc(C(F)(F)F)c1)CCC2	-7%	?	i	?	?
COc1ccc(-n2nc(C3CCN(Cc4ccc(C#N)cc4)CC3)[nH]c2=O)cc1	1%	22µM*	i	-58%	-28%
O=C(CCc1ccc(O)cc1)c1c(O)cc(O)cc1O	6.9µM*!	.	.	.	.
COc1ccc(-c2ccc3ncc(Nc4cccc(C(F)(F)F)c4)n3n2)cn1	?	45µM*	i	-30%[70.6 µM]	?
Cn1cccc1C(=O)N1CC(n2cc(C(=O)N3CCOCC3)nn2)C1	i	1%	.	.	-7%
COc1cccc(CN2CCCC(Cc3ncc(C)n3Cc3ccccc3)C2)c1OC (stereo not given)	i	50µM*	i	-23%	?
COc1cc(-c2nccc3c(=O)cc(N(C)c4ccccc4)oc23)ccn1	3%[88.5 µM]	?	i	2%[70.6 µM]	10µM*
O=C(CNC(=O)c1ccc(-c2cnc3ccccc3c2)cc1)NCC1CCCCC1	.	40µM*	.	.	?
COc1ccc(-c2cc3c(=O)n(CCNC(=O)c4ccsc4)ccn3n2)cc1	0%	?	4.5µM*	-24%	-20%
COc1cccc(C(=O)N2CCCC(C(=O)N3CCCC3c3nc4ccncc4[nH]3)C2)c1 (stereo not given)	0%	-9%	.	.	-13%
O=C(NC1CCN(c2cc(-c3ccc(Cl)cc3)[nH]n2)CC1)c1cccc(F)c1	i	?	i	2%	-3%
CC(C)NC(=O)N[C@H]1CCN2C(=O)c3cc(-c4ccc(F)cc4F)ccc3NC(=O)[C@H]12	-26%[88.5 µM]	?	i	-6%[70.6 µM]	-28%[174 µM]
Cn1ncc2c(C(=O)NCCc3ccc(Cl)cc3)cc(-c3ccccc3C(F)(F)F)nc21	.	40µM*	.	.	32µM*
COc1cc(CNC(=O)CCC2CCN(S(=O)(=O)c3ccccc3)CC2)cc(OC)c1	i	?	i	-2%	-31%
CN(C)CC1(O)CCCN(c2ncccc2C(N)=O)CC1 (stereo not given)	-24%	-4%	i	6%	-2%
CC(C)(C)c1csc(NC(=O)C2CC(=O)N(c3n[nH]c4cccc(F)c34)C2)n1 (stereo not given)	i	45µM*	i	-18%	?
CC1=C[C@@H](CNC(C)C)[C@H](C(C)C)C[C@H]1Cc1nnc(-c2ccc([N+](=O)[O-])cc2)o1	i	79µM*	i	-13%[70.6 µM]	89µM*
COCc1nc(C2CCCN(C(=O)COc3ccc(F)cc3)C2)no1 (stereo not given)	i	-3%	i	-10%	-16%
SMILES	GPT2 inh	HEK cytotox	FLuc inh	hNpr1 antagonist	NIH3T3 tox
O=C(NC1CCCN(c2cc(-c3ccc(F)cc3)[nH]n2)C1)c1ccccc1 (stereo not given)	-2%	?	?	-13%	?
CC(C)(C)C1CN(Cc2ccccc2)C(=O)c2cccnc2O1 (stereo not given)	.	?	.	.	-13%
O=C1Nc2ccccc2C2(CCN(C(=O)OCc3ccccc3)C2)O1 (stereo not given)	i	?	i	-18%	?
COc1cccc(-c2ccccc2NC(=O)C2CCN(c3nccnc3C)CC2)c1	-15%	?	i	?	22µM*
Cc1ccccc1N1Cc2c(NCCc3ccc(F)cc3)ncnc2N(C)CC1=O	i	?	i	0%	?
CNC(=O)Nc1cccn2nc(-c3ccccc3)nc12	?	?	40µM*	-4%	?
CCn1cc(C(=O)N2C[C@@H](COC)[C@H](c3ccccn3)C2)cn1	i	-4%	i	3%	-14%
Cc1ccc([S+](=O)([O-])N2CCN(C(=O)c3nc4cccnc4n(CCc4ccccc4)c3=O)CC2)cc1	-9%	?	.	.	-22%
O=C(NCCc1ccccc1)N1CC[C@@H]2COC(=O)N(Cc3ccccc3)[C@@H]2C1	-7%	?	.	.	?
Cc1csc(NC(=O)[C@@H]2C[C@H](c3cccc(C(F)(F)F)c3)N(Cc3cnn(C)c3)C2)n1	-18%	?	i	-13%	28µM*
O=C(c1cccc(OC(F)(F)F)c1)N1CCC(N2CC3CC(C2)[C@H]2CCCC(=O)N2C3)CC1 (stereo not given in full)	i	-23%	i	-18%	-2%
COc1ccc2[nH]c(CN3CCC(CCC(=O)NCc4ccc(F)cc4)CC3)c(C)c2c1	4%	28µM*	i	0%	?
CC(C)NC(=O)c1nc(-c2ccc(Cl)nc2)c2ccccn12	-15%	?	.	.	35µM*
Fc1ccccc1-c1noc(N2CCCCC2)n1	i	?	1.6µM*	10µM*	?
c1cc(-c2cc(-c3cn[nH]c3)c3cncn3c2)cc(N2CCOCC2)c1	-7%[88.5 µM]	?	i	-23%[70.6 µM]	25µM*
C1CCC(c2nc(CCOCC3CCCC3)no2)NC1 (stereo not given)	1%	-38%	i	-16%	-20%
CC(C)CNC(=O)CN1CN(c2ccccc2)C2(CCN(C(=O)NC3CCCCC3)CC2)C1=O	i	-13%	i	2%	?
CSc1ccc(-c2cccc(C(=O)NCC(=O)NC3CCCC3)c2)cc1	i	?	.	.	-39%
Cc1noc(C)c1-c1cc2cc(CN(C)C)oc2c(NCCOc2ccccc2)n1	3%[88.5 µM]	?	i	-21%[70.6 µM]	79µM*

Bioassay records as filed in PubChem BioAssay.
